One test has as its system Staphylococcus aureus. To be noted: Concentration 20 uM; ASSAY_TEST Inhibition of Bacterial Growth; detection method Absorption (OD600); MEDIA CAMHB; plate type 384well; NBS; CORNING #3640; time 18 hr.
The next test relates to Escherichia coli. To be noted: Concentration 20 uM; ASSAY_TEST Inhibition of Bacterial Growth; detection method Absorption (OD600); MEDIA CAMHB; plate type 384well; NBS; CORNING #3640; time 18 hr.

Results with a measured potency or affinity are listed apart.

The term Inhibition denotes the change of the read-out against control, counted positive when it falls. With `Nc1c2c(nc3sc4c(c13)CCCC4)CCCC2`, the Inhibition with Staphylococcus aureus is recorded as 6.99%; in the test with Escherichia coli, -4.01%.

Regarding `CO[C@@H](C(=O)N1Cc2[nH]nc(NC(=O)c3ccc(N4CCN(C)CC4)cc3)c2C1)c1ccccc1` [DANUSERTIB], the Inhibition came to 12.13% in the test on Staphylococcus aureus and 1.94% with Escherichia coli.

As for `CC1(C)OB(O)c2ccc(C3=NOC(c4cc(Cl)c(F)c(Cl)c4)(C(F)(F)F)C3)cc21` (stereo not given), the Inhibition in the test with Staphylococcus aureus is listed as 15.02%; in the test with Escherichia coli it was 11.05%.

As for `Cc1nn(Cc2ccccc2)c(Cl)c1C(=O)NC1CCCCCC1`, the values for the Inhibition in the test on Staphylococcus aureus and in the test on Escherichia coli were 11.91% and 1.54%, respectively.

Take `Cc1nn(C)c(C)c1NS(=O)(=O)c1c(Cl)cc(-c2ccnc(N3CCNCC3)c2)cc1Cl`: the Inhibition was 12.75% in the test with Staphylococcus aureus and 5.87% in the test with Escherichia coli.

For the compound `CC(=O)Oc1ccccc1C(=O)Nc1ncc([N+](=O)[O-])s1` [NITAZOXANIDE], the results for the Inhibition in the test on Staphylococcus aureus and with Escherichia coli were 50.75% and -2.79%, respectively.

As for `Cc1cccc(C(=O)Nc2ccnc(N(C)C3CCN(CC(C)C)CC3)c2)c1`, the Inhibition with Staphylococcus aureus is on record as 17.27%; with Escherichia coli, 7.9%.

Regarding `Cc1cc(C2=NOC(c3cc(Cl)c(F)c(Cl)c3)(C(F)(F)F)C2)ccc1C(=O)NCc1ccc2c(c1)C(C)(C)OB2O` (stereo not given), the Inhibition with Staphylococcus aureus is reported as 14.07%; with Escherichia coli it was 6.28%.

As to `CO[C@@H]1CN(c2ccc(C#CC3(O)CN4CCC3CC4)c(Cc3ccccc3)n2)C[C@H]1O` (stereo not given in full), the figures for the Inhibition in the test with Staphylococcus aureus and with Escherichia coli were -11.47% and -3.76%, respectively.

As for `CNCCC(Oc1ccc(C(F)(F)F)cc1)c1ccccc1` (stereo not given) [FLUOXETINE], the Inhibition is 7.53% with Staphylococcus aureus and 3% in the test on Escherichia coli.

For the origin of these results see ChEMBL document CHEMBL4513149, “CO-ADD screening of MMV (CH) - MMV compounds” (2021).
